Most compounds without a hit are left out; they make up all but 2% or so of the library.
ClpP mod: qHTS Assay for Activators of ClpP | Potency, µM (series often up to 57.5 µM) | 1.9% of 340,000 active | purified B. subtilis ClpP, FRET peptide cleavage, 20 min | ATP-dependent Clp protease proteolytic subunit (Bacillus subtilis (strain 168)), P80244; active = well fitted falling curve with a large enough effect; inconclusive = small, poorly fitted or top-dose-only effect; inactive = no such curve, though single readings can be large or run the other way; note: the source files actives as falling curves though it sought activators and does not explain the sign; nearly all actives have a fitted effect of over 65% in size
Target sequence (P80244 whole entry, looked up): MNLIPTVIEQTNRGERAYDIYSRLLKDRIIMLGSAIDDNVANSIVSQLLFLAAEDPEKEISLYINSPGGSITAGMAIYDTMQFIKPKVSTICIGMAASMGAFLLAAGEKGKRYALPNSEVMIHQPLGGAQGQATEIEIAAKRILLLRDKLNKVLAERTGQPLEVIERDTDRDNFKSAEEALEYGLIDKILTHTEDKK
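FRET quenching reversal measured ClpP activation: 10 microg/mL B. subtilis ClpP at pH 8 with the FRET-FV decapeptide, read at 430 nm after 320 nm excitation. The 20-min minus 0-min signal was scaled between DMSO/no-enzyme wells and ADEP (5.8 microM final).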
PKM2 activator: qHTS Assay for Activators of Human Muscle isoform 2 Pyruvate Kinase. Pyruvate kinase PKM (Homo sapiens), P14618. purified PKM2, Kinase-Glo ATP luminescence, activation; response scale: 0% is enzyme alone, no compound. Potency, µM (series often up to 57.5 µM), hits mostly activators. 0.34% of 260,000 active. AID 1631, 2009; note: nearly all actives have a fitted effect of over 55% in size
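Purified hPK-M2 (>95%) run at intermediate activity with 0.1 mM ADP and 0.5 mM PEP in 50 mM imidazole pH 7.2, KCl, MgCl2; 1 h room temperature. ATP formed read by Kinase-Glo luminescence; normalized to uninhibited and no-enzyme controls.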
IL-2 act: qHTS of IL-2 Activators; IL-2 activation reporter assay, cell-based qHTS; stimulated with anti-CD3/CD4/CD28 beads; in transgenic mouse T cells; activation, % (series mostly up to about 46 µM); 0.065% of 360,000 active; AID 652025, 2013; in the data active = activation above about 50%; inconclusive = mostly about 30% to 49%
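First, unstimulated transgenic mouse T cells were exposed to compound for 60 min. Next, anti-CD3/anti-CD4-coated beads with anti-CD28 were added. Finally, after 18 h at 37 degrees C, EGFP and DsRed were imaged.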
NPSR antagonist: qHTS Assay for Antagonists of the Neuropeptide S Receptor: cAMP Signal Transduction; Q6W5P4; CHO-NPSR cells, cAMP TR-FRET, antagonist mode; Potency, µM (highest dose often 38.3 µM), hits mostly inhibitors; 1% of 220,000 active; AID 1461, 2008; note: nearly all actives have a fitted effect of over 50% in size
A number is an active result. Unless noted, calls come from the whole dose curve; as a rule, active = well fitted curve in the direction sought with a large enough effect; inconclusive = small, poorly fitted or top-dose-only effect, or another doubt; inactive = no such curve, though single readings can be large; an effect the other way counts as inactive or inconclusive.

For CCS(=O)(=O)Nc1ccccc1C(N)=O the results were PKM2 activator inactive, IL-2 act inactive and NPSR antagonist inactive.
`COC(=O)CSc1nc(N)c2c3c(sc2n1)C(c1ccccc1)SC(c1ccccc1)C3` (stereo not drawn) gave ClpP mod inactive, PKM2 activator inactive, IL-2 act inactive and NPSR antagonist 13µM.
`Cc1cc(C)cc(OCCn2c(C3CC(=O)N(c4ccccc4Cl)C3)nc3ccccc32)c1` (stereo not drawn) gave ClpP mod inactive.
`CSc1nc2ccc(NS(=O)(=O)c3ccc4c(c3)OCCO4)cc2s1` gave ClpP mod inactive, PKM2 activator 16µM, IL-2 act inactive and NPSR antagonist inactive.
For COc1ccccc1-c1ccc(/C=C2/C=C(C)OC2=O)o1 the results were ClpP mod 32µM, PKM2 activator 13µM, IL-2 act inactive and NPSR antagonist inactive.
Screening CCOC(=O)c1cc(-c2ccc(Cl)cc2)nc2c1c(C)nn2CCC#N returned ClpP mod 35.5µM, PKM2 activator inactive, IL-2 act inactive and NPSR antagonist inconclusive.
Screening Cc1ccc2nc(Cl)cc(=O)n2c1 returned ClpP mod 28µM and IL-2 act inactive.
`Cc1ccnc2nc(C(=O)OCC(=O)NC3CCCC(C)C3C)nn12` (stereo not drawn) gave ClpP mod inactive and IL-2 act inactive.
Screening COC(=O)c1scc(C)c1NC(=O)c1ccccc1F returned ClpP mod inactive and IL-2 act inactive.
`Cc1nc2ccn(Cc3cccs3)c(=O)c2cc1C(=O)N1CCN(c2ccccc2F)CC1` gave ClpP mod inactive.
CCCc1cc(=O)oc2cc(C)cc(OCC(=O)O)c12 was read as ClpP mod 15.8µM, PKM2 activator inactive, IL-2 act inactive and NPSR antagonist inactive.
Screening Fc1ccc(Sc2cc(Cl)c(-c3ccccc3)nn2)cc1 returned ClpP mod 28µM, PKM2 activator inactive, IL-2 act inactive and NPSR antagonist inconclusive.
CSCCC(NC(=O)C1CCC(C)CC1)C(=O)N1CCN(c2ccccn2)CC1 (stereo not drawn) was read as ClpP mod inconclusive, PKM2 activator inactive, IL-2 act inactive and NPSR antagonist inactive.
CC1(C)CC(=O)C(CC(=O)c2ccccc2)=C(NN=C(N)N)C1 was read as ClpP mod inactive and IL-2 act inactive.
For CC(C)Cc1ccc(C(C)C(=O)OCC(=O)c2c[nH]c3ccccc23)cc1 (stereo not drawn) the results were ClpP mod inactive, PKM2 activator inactive, IL-2 act inactive and NPSR antagonist inactive.
Screening Cc1cc2nc(-c3ccc(SCC(=O)N4CCOCC4)nc3)[nH]c2cc1C returned ClpP mod 3.2µM, PKM2 activator inactive, IL-2 act inactive and NPSR antagonist inactive.
Screening O=C1CN(S(=O)(=O)c2ccccc2)CCN1S(=O)(=O)c1ccccc1 returned ClpP mod inactive, PKM2 activator 4.5µM, IL-2 act inactive and NPSR antagonist inactive.
Cc1nc2ccccc2n1S(=O)(=O)c1ccc(F)cc1 was read as ClpP mod inactive and IL-2 act inactive.
`O=C(O)c1ccc(S(=O)(=O)N2CCC(c3nc(-c4ccccc4Cl)no3)CC2)cc1` gave ClpP mod inactive, PKM2 activator inactive, IL-2 act inactive and NPSR antagonist inactive.
`O=C(NCC1CCCN1S(=O)(=O)c1cccs1)c1ccccc1` (stereo not drawn) gave ClpP mod inactive and IL-2 act inactive.
Screening CCSc1nc(N2CCCCC2)c2c(c1C#N)CCCC2 returned ClpP mod inconclusive, PKM2 activator inactive, IL-2 act inactive and NPSR antagonist inconclusive.

Source: PubChem BioAssay
